Screening data deposited in PubChem BioAssay by several laboratories.
Hits are enriched below; roughly 3.5% of the tested compounds scored in any of these assays.
TROY NFkB inh – TROY signaling inhibition; Q293 LMP1-TROYcd NF-kB luciferase reporter, 4 h; inhibition, % at 10 µM; hit rate 0.98% among 360,000;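 active = compounds whose plate-normalised and pattern-corrected inhibition of the luciferase reporter signal at the single screening dose is 50% or more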
HSP90 refold inh – blocks HSP90-mediated luciferase refolding in reticulocyte lysate. Rabbit reticulocyte lysate, luciferase refolding luminescence, 3 h. inhibition, % at 5.6 µM. hit rate 0.91% among 290,000;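 active = inhibition above the screen-wide mean plus 3 SD, computed separately per campaign, cut at about 16% in these data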;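 note: 0% = DMSO wells and 100% = 60 µM geldanamycin wells; inhibitors lower the luminescence because luciferase stays unfolded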
PPC-1+TRAIL kill – kills PPC-1 cancer cells in the presence of TRAIL. PPC-1 cells + TRAIL, ATPLite viability luminescence. cell killing (% activity), % at 4 µM or 5 µM. hit rate 0.41% among 220,000. AID 1443;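 active = cell killing above 50% in the first pass at 4 µM, then a duplicate retest at 5 µM averaging 50% or more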;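 note: plate controls were cells with TRAIL plus DMSO for no effect and medium-only wells lacking cells for full effect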
TRAIL sens C8 – caspase-8 TRAIL sensitization. NB7+C8 cells + TRAIL, ATPlite viability luminescence. inhibition (viability loss, TRAIL sensitization), % at 10 µM. hit rate 1% among 360,000;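 active = compounds causing at least 50% loss of cell viability in the single-dose screen, relative to plate controls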
TWEAK Fn14 block – TWEAK-Fn14 signaling inhibition; TWEAK-stimulated Fn14 reporter cells, luciferase luminescence, 8 h; inhibition, % at 10 µM; hit rate 2% among 360,000; AID 1159606; in the data active = inhibition above about 50%
Platelet DG rel – modulates dense granule release in human platelets; hit rate 0.22% among 300,000; human platelet-rich plasma, SFLLRN dense granule ATP release, luminescence; inhibition, %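 (compounds screened at 7.5 µM in platelet-rich plasma)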; AID 1663;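 active = mean replicate score, as percent of positive control, at or above 50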
* marks the source's active call; other numbers are inactive results; x = not tested or not shown.

SMILES	TROY NFkB inh	HSP90 refold inh	PPC-1+TRAIL kill	TRAIL sens C8	TWEAK Fn14 block	Platelet DG rel
c1ccc(-c2nnc3sc(CN4CCC5(CC4)OCCO5)cn23)cc1	-2	3	5	65*	-4	0
COCCN=c1scc(-c2cc(OC)c(OC)c(OC)c2)n1/N=C/c1c(C)[nH]c2ccccc12	20	-3	-9	-7	54*	-5
CC(=O)NCCc1ccc(S(=O)(=O)Nc2ccc3c(c2)OCCO3)cc1	43	x	x	-8	55*	12
O=C(O)c1c2c(nc3ccc(S(=O)(=O)N4CCC(C(=O)NCc5ccccc5Cl)CC4)cc13)CCCC2	5	-3	x	6	-3	8
Fc1ccc(-c2nc(-c3cnccn3)no2)c(Cl)c1	-7	5	49	60*	37	15
CCOC(=O)c1cnc2ccccc2c1NCc1ccco1	-39	3	20	3	-4	-14
CCOC(=O)C1CCCN(C(=O)c2ccc(F)c(Cl)c2)CC1 (centres undefined)	-6	x	x	-4	-7	x
Cc1nc(Nc2nc3ccccc3o2)nc(C)c1C	17	7	20	26	57*	12
Cc1cc(NC(=O)COC(=O)C2CCN(S(=O)(=O)c3c(Cl)cccc3Cl)CC2)no1	x	-1	17	20	92*	7
CCCNC(=O)C1(C)CCN(C(=O)C(c2ccccc2)c2ccccc2)C1 (centres undefined)	5	x	x	0	2	x
NC(=O)c1ccccc1N/C=C/C(=O)c1cccs1	-51	4	30	58*	9	41
CC1C(=O)N(Cc2ccccc2F)c2ccccc2N1C(=O)c1c(F)cccc1F (centres undefined)	30	4	x	11	32	-7
O=C(Nc1cccc(NC(=O)c2cccs2)c1)c1ccc([N+](=O)[O-])o1	12	33*	37	34	20	17
CCN(C(=S)Nc1cccc2ccccc12)c1ccccc1	31	x	x	-5	83*	x
Clc1cccc(CN2CCc3c([nH]c4ccccc34)C2)c1	2	4	x	20	13	-3
COc1cc(OC)cc(C(=O)NC(C(=O)Nc2ccc3c(c2)OCCO3)C(C)C)c1 (centres undefined)	52*	x	x	-14	56*	x
CC(=O)Nc1nc2cc3c(cc2s1)OCCO3	-46	17*	x	-3	31	-3
CCOC(=O)c1sc(=NC(=O)c2ccc(Cl)s2)n(C)c1C	54*	7	5	21	40	-9
O=C(NCCCO)c1nc2ccccc2s1	1	-1	22	-8	4	-5
O=c1cc(-c2ccc(Cl)c(Cl)c2)[nH][nH]1	-2	13	-4	-6	0	-2
CCC(=O)Nc1cccc(SC)c1	-17	-4	4	3	99*	4
O=C(OCC(=O)N1CCN(C(=O)c2ccco2)CC1)c1ccccc1C(=O)c1ccccc1	x	-1	13	-14	79*	5
CCOC(=O)C1CCN(C(=O)COc2cc(C)c(Br)cc2C)CC1	x	8	26	1	91*	0
O=C(/C(C=Nc1cccc(C(F)(F)F)c1)=C(/O)c1ccco1)C(F)(F)F	-23	-7	5	-4	-10	22
O=C(c1ccccc1)C(CCC(CN1CCOCC1)C(=O)c1ccccc1)CN1CCOCC1 (centres undefined)	51*	-3	-9	-15	85*	-9
SMILES	TROY NFkB inh	HSP90 refold inh	PPC-1+TRAIL kill	TRAIL sens C8	TWEAK Fn14 block	Platelet DG rel
CC(=O)c1ccc(NC(=S)NC(C)c2ccc(Cl)cc2Cl)cc1 (centres undefined)	56*	6	10	7	11	-8
O=c1[nH]cnc2sc3c(c12)CCN(Cc1ccccc1)C3	12	0	18	2	13	21
COc1ccc(C(=O)O)cc1S(=O)(=O)Nc1ccccc1C(=O)NCc1ccc2c(c1)OCO2	0	x	x	8	19	x
Cc1cc2c(cc1C)C(c1ccccc1Br)CC(=O)N2 (centres undefined)	-2	2	54*	-8	5	-8
Cc1cc(OCC(=O)Nc2ccncc2)ccc1Br	x	-4	18	4	88*	-1
COc1cc2cc(C(=O)N/N=C/c3ccccc3Cl)[nH]c2cc1OC	-28	1	x	19	52*	-1
O=C(c1ccco1)N1CCN(c2ccc([N+](=O)[O-])cc2F)CC1	1	-1	x	-15	-2	-48
O=C(c1ccco1)N1CCN(c2ncnc3c(-c4ccc(Cl)cc4)nsc23)CC1	63*	13	x	-1	61*	3
COc1ccc(NC(=O)COC(=O)c2c3c(nc4ccccc24)CCCC3)cc1Cl	53*	4	31	25	65*	x
COc1ccc(NC(=O)CSc2nnc(Cc3ccc(C)cc3)c(=O)n2N)cc1	-1	x	x	-13	-4	11
N#C/C(=C\c1ccc(OCc2ccc(C(=O)O)cc2)cc1)C(=O)N1CCOCC1	-63	73*	6	22	-6	3
CCCN1CCN(c2ncnc3scc(C4COc5ccccc5O4)c23)CC1 (centres undefined)	2	6	24	11	0	12
O=C(Nc1ccc(Cl)cc1)c1csc([C@@H]2O[C@H](CO)[C@@H](O)[C@H]2O)n1	-41	x	x	-3	-15	x
CCC[C@H]1CC(=O)C=C(c2ccc(OC)cc2)ON1C(=O)OC(C)(C)C	-14	x	x	-3	2	x
O=[N+]([O-])c1ccc(NC(=S)NCCc2ccc(F)cc2)cc1	27	-3	12	22	66*	-2
Cc1ccc(C)c(NC(=O)CN(C)C(=O)c2ccc(Cl)nc2)c1	-14	-5	x	-4	-7	2
COc1cc(O)oc1C=Nc1ccc(C(=O)O)cc1	13	1	11	19	-14	70*
O=C1CCCCC(=O)[C@H](OC(=O)c2ccccc2)C[C@H](c2ccccc2)O1	-7	x	x	67*	14	x
Cc1cc(NC(=O)COC(=O)CCNS(=O)(=O)c2cccc(C(F)(F)F)c2)no1	7	4	6	3	11	14
O=C(/C=C/c1ccccc1Cl)c1ccc(O)cc1	4	0	9	28	44	28
C#Cc1ccc(NC(=O)C2(C)CCN2C(=O)c2ccccc2CCc2ccccc2)cc1 (centres undefined)	-10	x	x	89*	12	x
O=C(O)CN1C(=O)/C(=C\c2cc(Br)ccc2OCc2ccc(Cl)cc2Cl)SC1=S	87*	-4	x	1	3	0
Cc1ccccc1N=C1SCCN1C(=O)CN1C(=O)NC2(CCCC2)C1=O	13	x	x	3	1	8
CCC/C(=N\NC(=O)C1CCCC1)c1ccccc1	-1	0	x	-4	2	4
COC1OCC(O)C(OC(=O)c2ccccc2)C1OC(=O)c1ccccc1 (centres undefined)	18	x	x	-13	0	x
